Assay [1] can be described thus: qHTS assay to identify small molecule antagonists of the estrogen related receptor (ERR) signaling pathway from Tox21 library - cell viability counter screen (AID 1224834). Also: nearly all actives have a fitted effect of over 30% in size. Also: potency is read from the fitted curve at half-maximal effect. The gist of the method: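 ERR reporter cells were plated 6 h before compound addition, then exposed to test compounds in DMSO for 17.5 h at 37 C. Viability was read as CellTiter-Fluor fluorescence after a 30-minute incubation at 37 C.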
For orientation: In qHTS, concentration-response curves come from the screen itself.

In assay [2] the target is Luciferin 4-monooxygenase (Photinus pyralis) (UniProt P08659). Put plainly: qHTS assay to identify small molecule inhibitors of firefly luciferase (AID 1224835). Also: % is scaled to controls: 0 for no effect and ±100 for the full control effect; nearly all actives have a fitted effect of over 25% in size. The gist of the method:
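Biochemical qHTS: compounds run as interplate titrations against purified firefly enzyme, with D-luciferin and ATP each at its KM concentration. Light output recorded by CCD imaging.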

Assay [3] is described as follows: qHTS assay to identify small molecule agonists of the constitutive androstane receptor (CAR) signaling pathway - cell viability counter screen (AID 1224836). Also: nearly all actives have a fitted effect of over 45% in size. Also: potency is read from the fitted curve at half-maximal effect. The procedure, abridged: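 Using CellTiter-Fluor, viability of HepG2 cells harbouring hCAR and CYP2B6-2.2kb was measured following 23 h incubation with a 15-concentration compound series plus PK11195 (0.75 uM final).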

A short description of assay [4]: qHTS assay to identify small molecule antagonists of the constitutive androstane receptor (CAR) signaling pathway - cell viability counter screen (AID 1224837). Also: nearly all actives have a fitted effect of over 45% in size. Also: potency is read from the fitted curve at half-maximal effect. The gist of the method:
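HepG2 cells stably expressing hCAR and a CYP2B6-2.2kb reporter were plated and pre-incubated 4 hr at 37 C/5% CO2, then given compounds at 15 concentrations plus 50 nM CITCO (final). After 23 hr, viability was read by CellTiter-Fluor fluorescence.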

Assay [5] concerns the target Nuclear receptor subfamily 1 group I member 3 (Homo sapiens) (UniProt Q14994). Put plainly: qHTS assay to identify small molecule antagonists of the constitutive androstane receptor (CAR) signaling pathway (AID 1224838). Also: nearly all actives have a fitted effect of over 40% in size. Also: potency is read from the fitted curve at half-maximal effect. The procedure, abridged: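 HepG2 cells stably co-transfected with hCAR and a CYP2B6-2.2kb luciferase reporter were seeded 4 h before compound addition at 15 concentrations. Cells were stimulated with 50 nM CITCO (final) for 24 h at 37 C; luciferase luminescence was then read.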

The target is the same in assay [6]. Put plainly: qHTS assay to identify small molecule agonists of the constitutive androstane receptor (CAR) signaling pathway (AID 1224839). Also: nearly all actives have a fitted effect of over 15% in size. Also: potency is read from the fitted curve at half-maximal effect. As to activation: % is scaled to controls: 0 for no effect and ±100 for the full control effect. The procedure, abridged: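 Double-stable HepG2 cells (hCAR, CYP2B6-2.2kb) seeded 4 h before compound addition. Exposure 24 h with 0.75 uM PK11195 final. Luciferase detected by ONE-Glo.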
The nature of assay [7]: qHTS assay to identify small molecule antagonists of the estrogen related receptor signaling pathway with the pleiotropic PPARgamma coactivator (PGC) from Tox21 10K library - cell viability counter screen (AID 1224840; active = well fitted cell-killing curve with a large enough effect in the repeat runs, not every such curve was filed as active; also: nearly all actives have a fitted effect of over 40% in size; also: potency is read from the fitted curve at half-maximal effect). The procedure, abridged: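 PGC/ERR cells were seeded at 2,000 cells/well and left 6 hours at 37 C/5% CO2 before pin-tool addition of compounds in DMSO. After 17.5 hours at 37 C, CellTiter-Fluor was added and fluorescence read 30 minutes later.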

For assay [8], the target named is Thyrotropin receptor (Homo sapiens) (UniProt P16473). Kind of assay: qHTS assay to identify small molecule agonists of the thyroid stimulating hormone receptor (TSHR) signaling pathway (AID 1224843; calls by dose curve; also: nearly all actives have a fitted effect of over 45% in size; also: potency is read from the fitted curve at half-maximal effect; as to activation: % is scaled to controls: 0 for no effect and ±100 for the full control effect). The gist of the method:
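TSHR-HEK293 cells in agonist mode, 30 min room-temperature step, then cAMP measured by competitive HTRF (cAMP-d2 with anti-cAMP cryptate) after 1 h at room temperature. Tested at 15 concentrations in triplicate.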

Assay [9] in a line: qHTS assay to identify small molecule agonists of the hypoxia (HIF-1) signaling pathway - cell viability counter screen (AID 1224844; calls by dose curve; also: % is scaled to controls: 0 for no effect and ±100 for the full control effect; nearly all actives have a fitted effect of over 50% in size). The procedure, abridged:
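HRE-bla ME-180 cells in medium with 0.5% dialyzed FBS were preincubated 5 hrs at 37C, exposed to compounds for 17 hrs, then viability was read as CellTiter-Glo luminescence after 30 min at room temperature, in the reporter wells.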

Assay [10] can be described thus: qHTS assay to identify small molecule agonists of H2AX (AID 1224845; active = well fitted activation curve with a large enough effect in the signal ratio in the repeat runs, not every such curve was filed as active; the % refers to the signal ratio; also: potency is read from the fitted curve at half-maximal effect). The procedure, abridged: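 Wild-type CHO-K1 cells, plated overnight, exposed 3hr at 37C to 15 concentrations (0.76% DMSO final). Lysed, then HTRF anti-pH2AX (S139) cryptate and anti-H2AX-d2 antibodies, 24 hr room temperature; 665/620 nm emission read.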
Assay [11] is described as follows: qHTS assay to identify small molecule agonists of the hypoxia (HIF-1) signaling pathway (AID 1224846; active = well fitted activation curve with a large enough effect in the signal ratio in the repeat runs, not every such curve was filed as active; the % refers to the signal ratio; also: % is scaled to controls: 0 for no effect and ±100 for the full control effect). The procedure, abridged:
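HRE-bla ME-180 cells (beta-lactamase reporter under hypoxia response element) were plated at 2,000 cells/well in medium with 0.5% dialyzed FBS, rested 5 hrs, then given compounds in DMSO for 17 hrs at 37C, 5% CO2. Reporter induction was read with CCF4-AM FRET substrate.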

A short description of assay [12]: qHTS assay to identify small molecule agonists of H2AX - cell viability counter screen (AID 1224847; calls by dose curve; also: top concentration of the series differs between compounds; % is scaled to controls: 0 for no effect and ±100 for the full control effect; nearly all actives have a fitted effect of over 30% in size). The gist of the method: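 Quantitative HTS viability measurement: CHO-K1 wild-type cells in serum (10% FBS) medium, short 3 hr drug exposure at 37C with 0.76% DMSO, CellTiter-Glo luminescent detection.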
Assay [13] can be described thus: qHTS RealTime-Glo MT Cell Viability Assay in HepG2 cells - 24 hour (AID 1224867). Also: % is scaled to controls: 0 for no effect and ±100 for the full control effect; nearly all actives have a fitted effect of over 50% in size. The procedure, abridged: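 Compound treatment began 5 h after plating HepG2 cells (600/well) with NanoLuc luciferase and prosubstrate. Plates stayed at 37 C for 40 h; luminescence was captured at six time points, 0 h through 40 h.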
Assay [14] can be described thus: qHTS RealTime-Glo MT Cell Viability Assay in HEK293 cells - 32 hour (AID 1224868). Also: top concentration of the series differs between compounds; % is scaled to controls: 0 for no effect and ±100 for the full control effect; nearly all actives have a fitted effect of over 50% in size. The gist of the method: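 Quantitative high-throughput screen of the Tox21 10K library in HEK293: cells and RealTime-Glo reagents plated together, compound added at 5 h, luminescence monitored through 40 h at 37 C.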
The nature of assay [15]: A CellTox Green Cytotoxicity Assay to monitor cytotoxicity in HEK293 cells - 0 hour (AID 1224869). Also: % is scaled to controls: 0 for no effect and ±100 for the full control effect; nearly all actives have a fitted effect of over 50% in size. The gist of the method: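 HEK293 cells premixed with CellTox Green dye were seeded at 600 cells/well and left 5 h at 37 C/5% CO2 before pin transfer of 23 nL compound in DMSO. Fluorescence from dye bound to dead-cell DNA was read during 40 h treatment.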
A short description of assay [16]: qHTS assay to identify small molecule antagonists of the estrogen related receptor signaling pathway with the pleiotropic PPARgamma coactivator (PGC) from Tox21 10K library (AID 1224841; call rule not given here; also: potency is read from the fitted curve at half-maximal effect). The procedure, abridged: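 PGC/ERR reporter cells were seeded at 2,000 cells/well and held 6 hours at 37 C/5% CO2 before pin-tool addition of compounds in DMSO. After 18 hours at 37 C, One-Glo was added and luminescence read after 30 minutes at room temperature.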

The nature of assay [17]: qHTS assay to identify small molecule agonists of the estrogen related receptor signaling pathway with the pleiotropic PPARgamma coactivator (PGC) from Tox21 10K library (AID 1224842). Also: % is scaled to controls: 0 for no effect and ±100 for the full control effect; nearly all actives have a fitted effect of over 15% in size. The procedure, abridged: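 PGC/ERR reporter cell line, 2,000 cells per well, incubated 6 h at 37 C before 23 nL compound in DMSO was added. After 18 h at 37 C, One-Glo luminescence read following 30 min at room temperature.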

Assay [18] can be described thus: qHTS assay to identify small molecule agonists of the estrogen related receptor (ERR) signaling pathway from Tox21 library (AID 1224849; calls by dose curve; also: % is scaled to controls: 0 for no effect and ±100 for the full control effect; nearly all actives have a fitted effect of over 15% in size). Particulars: ERR reporter cell line, ONE-Glo luciferase, 18 h; at 92.4 µM (top of the series). The gist of the method: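 ERR reporter cell line (NTP) seeded, rested 6 h at 37 C/5% CO2, then pinned with Tox21 compounds in DMSO. After 18 h at 37 C, ONE-Glo luciferase luminescence was read following 30 min at room temperature.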

Assay [19] is described as follows: qHTS assay to identify small molecule antagonists of the estrogen related receptor (ERR) signaling pathway from Tox21 library (AID 1224848). The procedure, abridged:
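ERR reporter cell line (from NTP) seeded 2,000 cells/well, rested 6 h at 37 C/5% CO2, then pin-dosed with compounds in DMSO. After 18 h at 37 C, ONE-Glo added; luminescence read after 30 min at room temperature.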

Values joined by “and” are separate entries in the source; they are usually repeats but may differ in a detail not shown here. Equal values may be shown once. Inconclusive results are not listed. Some structures have more than one record in an assay (separate samples or runs), and their calls can disagree. Active and inactive are the calls of the source. Unless noted, calls follow the shape of the dose curve; as a rule, active = well fitted curve in the direction sought with a large enough effect in the repeat runs; inconclusive = weak or mixed curves; inactive = no such curve, though single readings can be large; an effect the other way counts as inactive or inconclusive.

Chain of Luciferin 4-monooxygenase (Photinus pyralis) (P08659 whole entry, looked up): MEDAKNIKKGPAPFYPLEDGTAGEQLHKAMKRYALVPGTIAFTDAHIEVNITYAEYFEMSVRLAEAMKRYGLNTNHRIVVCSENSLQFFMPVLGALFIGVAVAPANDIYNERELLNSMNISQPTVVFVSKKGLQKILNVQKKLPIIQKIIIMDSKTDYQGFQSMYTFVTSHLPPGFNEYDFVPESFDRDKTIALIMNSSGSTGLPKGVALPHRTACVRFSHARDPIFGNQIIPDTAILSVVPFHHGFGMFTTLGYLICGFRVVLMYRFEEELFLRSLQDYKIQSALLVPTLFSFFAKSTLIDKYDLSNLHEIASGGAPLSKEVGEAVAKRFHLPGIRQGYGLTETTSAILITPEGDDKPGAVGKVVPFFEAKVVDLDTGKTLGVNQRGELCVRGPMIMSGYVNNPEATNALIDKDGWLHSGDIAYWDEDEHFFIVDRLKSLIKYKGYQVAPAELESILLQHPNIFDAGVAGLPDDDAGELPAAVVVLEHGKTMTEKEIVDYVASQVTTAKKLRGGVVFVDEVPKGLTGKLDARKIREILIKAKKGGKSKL
Chain of Thyrotropin receptor (Homo sapiens) (P16473 whole entry, looked up): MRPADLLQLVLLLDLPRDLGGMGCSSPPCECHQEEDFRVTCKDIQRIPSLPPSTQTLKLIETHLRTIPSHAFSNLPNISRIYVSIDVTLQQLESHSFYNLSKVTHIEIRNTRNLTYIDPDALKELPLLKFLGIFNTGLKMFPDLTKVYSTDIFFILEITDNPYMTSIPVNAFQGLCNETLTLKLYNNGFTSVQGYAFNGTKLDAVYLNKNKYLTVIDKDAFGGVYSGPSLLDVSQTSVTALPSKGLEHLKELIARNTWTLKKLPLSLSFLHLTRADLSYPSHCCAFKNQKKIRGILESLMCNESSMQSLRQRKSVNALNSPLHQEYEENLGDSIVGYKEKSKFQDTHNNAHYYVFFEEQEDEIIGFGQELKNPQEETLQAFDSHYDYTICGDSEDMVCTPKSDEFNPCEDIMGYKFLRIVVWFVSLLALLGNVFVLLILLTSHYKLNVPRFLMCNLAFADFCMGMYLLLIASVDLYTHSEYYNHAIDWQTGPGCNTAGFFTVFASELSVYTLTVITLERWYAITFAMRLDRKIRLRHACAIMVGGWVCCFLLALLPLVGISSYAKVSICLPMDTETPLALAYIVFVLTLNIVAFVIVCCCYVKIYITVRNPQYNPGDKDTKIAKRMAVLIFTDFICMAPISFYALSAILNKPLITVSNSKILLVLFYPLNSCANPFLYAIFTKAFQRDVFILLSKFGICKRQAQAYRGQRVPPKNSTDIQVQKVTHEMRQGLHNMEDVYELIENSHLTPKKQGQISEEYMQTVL
Chain of Nuclear receptor subfamily 1 group I member 3 (Homo sapiens) (Q14994 whole entry, looked up): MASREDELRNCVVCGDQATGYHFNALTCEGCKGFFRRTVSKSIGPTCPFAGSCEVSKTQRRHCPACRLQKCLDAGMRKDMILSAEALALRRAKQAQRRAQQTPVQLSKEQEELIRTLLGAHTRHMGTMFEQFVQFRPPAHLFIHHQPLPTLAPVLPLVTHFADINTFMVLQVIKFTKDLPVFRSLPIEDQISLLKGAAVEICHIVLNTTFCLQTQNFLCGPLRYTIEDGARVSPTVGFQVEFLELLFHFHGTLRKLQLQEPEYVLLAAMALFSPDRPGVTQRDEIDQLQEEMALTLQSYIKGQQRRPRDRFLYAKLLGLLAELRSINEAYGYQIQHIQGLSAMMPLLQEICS

Consider `C=CCc1ccc(OC)cc1`, for which the Potency result in [1], in assay [2], in assay [3], in assay [4], in assay [5] and in assay [6] was “inactive” each time. The Potency entry in [7], in assay [8], in assay [9], in assay [10], in assay [12] and in assay [13] was “inactive” in each case. In addition, the Potency result in assay [14] and in assay [15] was “inactive” throughout. Besides, in assay [11], the molecule was classed as inactive.

As to `CCOc1cc(Oc2ccc(C(F)(F)F)cc2Cl)ccc1[N+](=O)[O-]`, the Potency result in [1], in assay [2], in [3], in assay [4], in assay [5] and in assay [6] was “inactive” throughout. For the same molecule, the Potency result in assay [7], in assay [17], in assay [9], in assay [10], in [12] and in assay [13] was “inactive” throughout. Further, the Potency result in [15] is “inactive”. Also, the Potency in assay [16] was 55.1 µM (active) and inactive. In addition, the molecule was called inactive in assay [11]. In addition, the activity change, positive = activation in assay [18] was -29.7% (inactive) and -19.5% (inactive).

On to `NNC(N)=S`, for which the Potency in assay [1] is 22.5 µM (active); in assay [4], 63.5 µM (active); in assay [5], 63.5 µM (active); in [16], 31.8 µM (active) and inactive; in assay [10], 105 µM (active) and inactive; in assay [19], 16 µM (active) and 61.1 µM (active). Further, the Potency entry in [2], in assay [3], in assay [6], in assay [7], in assay [17] and in assay [8] was “inactive” throughout. Also, the Potency entry in assay [9], in assay [12], in assay [13], in assay [14] and in assay [15] was “inactive” throughout. For the same molecule, the call in [11] was inactive. For the same molecule, in assay [18], the activity change, positive = activation was -76.7% (inactive) and -56.6% (inactive).

In the case of `O=[N+]([O-])c1ccc(O)c([N+](=O)[O-])c1`, the Potency was 27.4 µM (active) and 27.3 µM (active) in assay [1]; 30.8 µM (active) in assay [3]; 30.8 µM (active) in assay [4]; 30.8 µM (active) and 27.3 µM (active) in assay [7]; 30.8 µM (active) and 21.7 µM (active) in assay [16]; 21.8 µM (active) and 21.7 µM (active) in assay [19]. In addition, the Potency entry in assay [2], in assay [5], in assay [6], in assay [17], in assay [8] and in [9] was “inactive” each time. The Potency result in [10], in assay [13], in [14] and in assay [15] was “inactive” throughout. Also, in assay [11], the result was inactive. For the same molecule, in assay [18], the activity change, positive = activation was -36.7% (inactive) and -43.4% (inactive).

As for `CNC(=O)Oc1cccc2c1OC(C)(C)O2`, the Potency result in assay [1], in assay [2], in [3], in assay [4], in assay [5] and in assay [6] was “inactive” throughout. Besides, the Potency result in [7], in [8], in [9], in assay [10], in assay [12] and in assay [13] was “inactive” throughout. For the same molecule, the Potency result in assay [14] and in assay [15] was “inactive” each time. The outcome in assay [11] was inactive.

With `CC(C)N(C(=O)SCC(Cl)=C(Cl)Cl)C(C)C`, the Potency result in assay [1], in [2], in assay [3], in assay [4], in assay [5] and in assay [6] was “inactive” throughout. The Potency entry in assay [7], in assay [9], in assay [10], in [12], in assay [13] and in assay [14] was “inactive” throughout. In addition, in [15], the Potency entry was “inactive”. For the same molecule, the Potency in [8] was 30.2 µM (active) and 15.4 µM (active). In [11], the outcome was inactive.

In the case of `COP(=S)(OC)Oc1cc(Cl)c(Cl)cc1Cl`, the Potency result in assay [1], in assay [2], in assay [3], in assay [4], in assay [5] and in assay [7] was “inactive” each time. For the same molecule, the Potency result in assay [8], in assay [9], in assay [12], in assay [13], in assay [14] and in [15] was “inactive” each time. The Potency in assay [6] was 54.1 µM (active). Further, in assay [11], the molecule was called inactive.

These data come from PubChem BioAssay (Tox21).
